Data reported in PubChem BioAssay AID1347047 (National Center for Advancing Translational Sciences (NCATS), 2019).
The whole screen tested about 1,400 compounds, of which about 10 (0.7%) were called active. Where a call stands in place of a potency, no number is given. Another 2% or so got no clear call; they are omitted. The call rests on the fitted dose curve; in most records, active means well fitted inhibition curve with a large enough effect; inconclusive means small, poorly fitted or top-dose-only effect; inactive means flat fitted curve, though single readings scatter. Only a selection was taken, and actives are over-represented in it overall.

What follows are molecules tested against Luciferin 4-monooxygenase (Photinus pyralis) (UniProt P08659) (assay: Natriuretic polypeptide receptor (hNpr1) antagonism - Confirmation firefly luciferase (FLuc) inhibition counterscreen). Conditions: purified FLuc enzyme, luminescence, Km substrate; series mostly up to 57.6 µM.
Luciferin 4-monooxygenase (Photinus pyralis), sequence (P08659 whole entry, looked up): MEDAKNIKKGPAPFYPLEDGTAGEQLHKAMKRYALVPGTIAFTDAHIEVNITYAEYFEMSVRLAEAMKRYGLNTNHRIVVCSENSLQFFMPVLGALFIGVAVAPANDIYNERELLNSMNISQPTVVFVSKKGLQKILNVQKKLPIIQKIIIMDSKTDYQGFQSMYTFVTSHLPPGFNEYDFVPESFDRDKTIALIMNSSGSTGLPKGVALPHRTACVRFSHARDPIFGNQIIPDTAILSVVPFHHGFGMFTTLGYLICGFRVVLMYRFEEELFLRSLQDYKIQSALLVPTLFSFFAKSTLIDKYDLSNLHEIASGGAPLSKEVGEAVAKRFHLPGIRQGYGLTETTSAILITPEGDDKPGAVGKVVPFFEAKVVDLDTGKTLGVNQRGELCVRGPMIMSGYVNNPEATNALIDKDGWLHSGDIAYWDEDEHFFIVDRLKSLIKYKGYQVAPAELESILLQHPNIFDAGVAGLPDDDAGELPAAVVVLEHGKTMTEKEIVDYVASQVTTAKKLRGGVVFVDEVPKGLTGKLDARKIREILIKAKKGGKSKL
Source text: Firefly (Photinus pyralis) luciferase (FLuc) is one of the more frequently used transcriptional reporter genes, and it has also been developed as a cellular sensor for cyclic nucleotides. (Fan F & Wood KV, 2007; Fan F et al., 2008) However, a significant number of compounds that populate chemical libraries have been identified as FLuc ligands which can be mistaken for modulators of the intended targeted pathways, receptors or enzymes. (Auld, DS et al. 2008; Thorne, N et al. 2012) Therefore, the FLuc enzyme assay conducted at sensitive Km level substrate conditions is used to counter-screen for potential FLuc ligands. Auld DS, Thorne N, Nguyen DT & Inglese J A specific mechanism for nonspecific activation in reporter-gene assays. ACS Chem Biol. 2008, 3: 463-470. DOI: 10.1021/cb8000793 Fan F, Binkowski BF, Butler BL, Stecha PF, Lewis MK, Wood KV. Novel genetically encoded biosensors using firefly luciferase. ACS Chem Biol. 2008, 3: 346-351. DOI: 10.1021/cb8000414 Fan F and Wood KV. Bioluminescent assays for high-throughput screening. Assay Drug Dev Technol. 2007, 5: 127-136. […] Chemistry & Biology, 2012, 19: 1060-1072. DOI.org/10.1016/j.chembiol.2012.07.015
PROTOCOL TABLE (as described by Inglese J, Shamu CE and Guy RK. 2007) SEQUENCE No. (e.g., 1, 2, 3, etc.); PARAMETER (e.g., Cells, Incubation, Reagent, etc.); VALUE and DESCRIPTION. FLUC KM ENZYME COUNTERSCREEN (Thorne, N.T. et al. 2012) 1. Reagent. Add 3 uL of D-luciferin substrate buffer per well into Greiner 1536-well white/solid bottom high base, medium bind plates. 2. Compounds. Library compounds and PTC124 control added at 23nL per well, transferred by Pin Tool. 3. Incubation. Incubate plates at room temperature for […], protect from light. 4. Reagent. Add 1uL of P. pyralis luciferase (FLuc) per well of Greiner 1536-well plates. 5. Incubation. Incubate plates at room temperature for 10 min., protect from light. 6. Detector. FLuc luminescence measured using CCD-based camera (Viewlux). NOTES (numbers refer to Sequence numbers above) 1. Substrate buffer: 10 uM D-luciferin final concentration in 50 mM Tris-Acetate, pH 7.6, 10 mM Mg-Acetate, 10 uM ATP, 0.01% Tween-20, and 0.05% BSA buffer added at 3uL/well to 13 x Greiner 1536-well white/solid bottom high base, medium bind plates. 2. PTC124 stock solution prepared (10 mM in DMSO; Auld D.S. et al. 2010). Working dilution for dispense = 10 mM stock dilution (57.5 uM final concentration; 16-pt 1:3 titration in duplicate = final concentration range of 57.5 uM - 4 pM). 23nL of library compounds, PTC124 control or DMSO vehicle control transferred to the 13 substrate-containing Greiner white/solid bottom high base, medium bind plates in 11 interplate 1:3 titrations (see Yasgar, A. et al. 2008) with Pintool. 3. Substrate incubated for 30-50 min. at ambient temperature protected from light with metal lid. 4. Enzyme solution: 10 nM P. pyralis luciferase (FLuc) final concentration in 50 mM Tris-Acetate, pH 7.6 added at 1uL to 13 x Greiner 1536-well white/solid bottom high base, medium bind plates. 5. Substrate and enzyme incubated with test library compounds and controls for 10 min. at ambient temperature protected from light with metal lid. 6. Read final Luminescence on the ViewLux. [Exposure = 30 s.; Gain = High; Speed = Slow; and Binning = 2X.] REFERENCES: Auld DS, Lovell S, Thorne N, Lea WA, Maloney DJ, Shen M, Rai G, Battaile KP, Thomas CJ, Simeonov A, Hanzlik RP and Inglese J. Molecular basis for the high-affinity binding and stabilization of firefly luciferase by PTC124. […] Chemistry & Biology, 2012, 19: 1060-1072. doi.org/10.1016/j.chembiol.2012.07.015 Yasgar A, Shinn P, Jadhav A, Auld DS, Michael S, Zheng W, Austin CP, Inglese J and Simeonov A, Compound Management for Quantitative High-Throughput Screening. J. Assoc. Lab. Auto., 2008, 13: 79-89. doi: 10.1016/j.jala.2007.12.004
Potency means the concentration at half of the fitted maximal effect.

Structure (SMILES)	Potency
O=C(c1cc(F)ccc1Cl)N1CCN(c2cc(-c3ccc(F)cc3)[nH]n2)CC1	inactive
Cc1cc(N2CCCC(Cn3cc(Cc4ccccc4)nn3)C2)nc(N)n1 (stereo not drawn)	inactive
COc1cccc(C2Cn3nnc(-c4nc(-c5ccccc5)no4)c3CO2)c1 (stereo not drawn)	inactive
COc1ccc(-c2noc(CC3CCN(C(=O)Cc4ccc(OC)c(OC)c4)CC3)n2)cc1	inactive
O=C1c2cnc(-c3ccc(Cl)cc3)nc2OCCN1Cc1ccccc1	2.5 µM (active)
COc1ccc(CCNC(=O)c2noc(-c3ccc(C)cc3)n2)cc1OC	inactive
COc1ccc(C(=O)N2CCC(n3cc(-c4nc(C(C)C)no4)nn3)CC2)cc1F	inactive
Fc1ccc(CNC[C@H]2Cn3c(-c4ccc5c(c4)OCCO5)cnc3CO2)cc1	inactive
COc1cccc(CNC(=O)Cn2c(N(C)Cc3ccccc3)nc(C)cc2=O)c1OC	inactive
CN1CCN(C(=O)C(C)(C)Oc2nn(Cc3cccc(Cl)c3)c3ccccc23)CC1	inactive
CC(C)c1nncn1C1CCN(S(=O)(=O)c2cccc(Br)c2)CC1	inactive
COc1cccc(NC(=O)Cn2c(N(C)Cc3ccccc3)nc(C)cc2=O)c1	inactive
CC1(CCCCc2ccccc2)COc2ccc(C(=O)N3CC[S+](=O)([O-])CC3)cc2N1 (stereo not drawn)	inactive
Cc1cccc(C(=O)N2CCC3(CC2)CC(N(Cc2ccc(F)cc2)C2CC2)CCO3)c1 (stereo not drawn)	inactive
O=C(c1ccccc1)N1CCC(C(=O)N2CCC(Cc3nc(-c4ccc(F)cc4)no3)CC2)CC1	inactive
COc1ccc(S(=O)(=O)N2CCc3c(C(=O)NCCc4ccccn4)cccc32)cc1	inactive
COC(=O)c1cccc(NC(=O)CCNc2c(C)nc3cnccn23)c1	inactive
COc1cccc(-c2noc(CC3CCN(C(=O)c4ccc(F)cc4)CC3)n2)c1	inactive
O=c1[nH]c(C2CCCN(Cc3ccccn3)C2)nn1-c1ccc(Cl)cc1 (stereo not drawn)	inactive
CC(=O)N1CCC(NC[C@H]2O[C@H](Cc3cc(-c4cccc(O)c4)on3)CC[C@@H]2O)CC1	inactive
O=C(c1cccc(F)c1)N1CCOC[C@H](Oc2ccc(C(F)(F)F)cc2)C1	inactive
COc1ccc(CN2C(=O)CO[C@H]3CN(Cc4ccc5c(c4)OCO5)C[C@H]32)cc1	inactive
Cc1cccc(C(=O)N2CCC(Oc3ccc(-c4noc(C(C)C)n4)cc3)C2)c1 (stereo not drawn)	inactive
O=C(c1ccc(F)cc1Cl)N1CCC(n2cc(-c3nc(-c4ccccc4)no3)nn2)C1 (stereo not drawn)	inactive
Cc1noc(C)c1-c1cnc2[nH]cc(CC(=O)N3CCOCC3)c2c1	inactive

Structure (SMILES)	Potency
Cc1ccc(C(=O)N2CCN(c3cc(-c4ccc(Cl)cc4)[nH]n3)CC2)c(C)c1	inactive
Cc1ccc2c(c1)nc1n2[C@@H](CNS(=O)(=O)c2ccccc2)COC1	inactive
CC(C)c1noc(-c2cn(C3CCN(C(=O)c4ccc(N(C)C)cc4)C3)nn2)n1 (stereo not drawn)	inactive
COc1ccc(-c2noc(CC3CCN(C(=O)CC4CCCCC4)CC3)n2)cc1	inactive
COc1ccccc1Nc1cnc2ccc(N(C)Cc3cccnc3)nn12	inactive
COc1ccc(C2Cn3nnc(C(=O)N4CCN(C(=O)c5cccc(Cl)c5)CC4)c3CO2)cc1 (stereo not drawn)	inactive
CC1=NS(=O)(=O)N(C)C=C1C(=O)OCc1nc(-c2ccc(C)cc2)no1	inactive
COc1ccc(OCC2(C)COc3ccc(C(=O)Nc4cccnc4)cc3N2)cc1 (stereo not drawn)	inactive
O=C(N1CCN(c2cc(-c3ccc(Cl)cc3)[nH]n2)CC1)C1(c2ccccc2)CC1	inactive
O=[S+]1([O-])NCC2(CCCN(Cc3ccc(C(F)(F)F)cc3)C2)Oc2ncccc21 (stereo not drawn)	inactive
O=C(CCC1CCN(C(=O)c2ccccc2F)CC1)Nc1cccc(Cl)c1	inactive
Cc1nn2c(c1-c1ccnn1C(C)C)N(CC1CCOCC1)CCC2	inactive
COc1ccc(-c2noc(CC3CCN(C(=O)Cc4ccccc4)CC3)n2)cc1	inactive
C1CCC(COCCc2noc(C3CNC3)n2)C1	inactive
Cc1nn2c(c1-c1ccccc1-c1ccccc1)N(CC1CC1)CCC2	inactive
COc1ccc(C2Cn3nnc(C(=O)N4CCN(C(=O)c5ccc(C)cc5C)CC4)c3CO2)cc1 (stereo not drawn)	inactive
Cc1ccc2nc(C3CCCN(Cc4ccc(C#N)cc4)C3)[nH]c(=O)c2c1 (stereo not drawn)	inactive
Cc1cc(CNC(=O)c2ccc(-c3ccccc3Cl)o2)n(C)n1	inactive
N#Cc1cccc(CN2CCC(C3=NC(O)c4cc(F)ccc4N3)CC2)c1 (stereo not drawn)	inactive
Cc1cccc(CN2CCc3nc(C(=O)Nc4ccc(Cl)cc4)oc3CC2)c1	inactive
O=C(NCc1nnc2cc(-c3nc(C4CC4)no3)ccn12)c1ccc(F)cc1Cl	inactive
O=C1NCN(Cc2ccc(Cl)cc2)C12CCN(Cc1ccccc1)CC2	inactive
c1ccc(CO[C@@H]2CO[C@H]3[C@@H]2OC[C@@H]3n2nnnc2SCc2ccco2)cc1	inactive
O=C(NCC1CC1)c1nc2c(o1)CCN(Cc1cccc(F)c1F)CC2	inactive
COc1ccc(-c2noc(CC3CCN(C(=O)Cc4ccc(C)cc4)CC3)n2)cc1	inactive

Structure (SMILES)	Potency
Cc1c[nH]c(CN2CCCC(CCc3ccc(F)cc3F)C2)c(C)c1=O (stereo not drawn)	inactive
Cc1nc(-c2ccncc2)ncc1C(C)Nc1ncnc(C)c1C (stereo not drawn)	inactive
CCc1ccc(C(=O)N2CCN(c3cc(-c4ccc(F)cc4)[nH]n3)CC2)cc1	inactive
O=C(c1ccccn1)N1CC(Oc2ccc(-c3noc(C4CC4)n3)cc2)C1	inactive
CC(C)c1cc(C(=O)N2CCC(n3cc(-c4ccccn4)nn3)CC2)n(C)n1	inactive
Cc1ccc(C)c(C(=O)N2CCC3(CC2)N=C(c2ccc(Cl)cc2)NO3)c1	inactive
CCN(CCCNC(=O)c1nnn2cc(-c3ccccc3)[nH]c(=O)c12)c1ccccc1	inactive
O=C(c1ccc2cc[nH]c2c1)N1CCC2(CC1)N=C(c1ccc(Cl)cc1)NO2	inactive
CC1=NS(=O)(=O)N(C)C=C1C(=O)OCc1noc(-c2ccco2)n1	inactive
Cc1ccc(OCc2nc(C3CCN(C(=O)CCc4nc5ccc(Cl)cc5[nH]4)CC3)no2)cc1	inactive
O=C(c1ccc(F)cc1F)N1CCN(c2cc(-c3ccc(Cl)cc3)[nH]n2)CC1	inactive
COC(=O)C1=C(C)N=C2SC=C(CC(=O)NCCC(C)C)N2C1c1ccccc1Cl (stereo not drawn)	inactive
O=C(c1ccccc1)N1CCNc2cnc(Nc3cccc(C(F)(F)F)c3)nc2C1	inactive
COc1cccc(C2C(C(=O)Nc3ccccc3)=C(C)N=C3SC=C(CC(=O)NCC(C)C)N32)c1 (stereo not drawn)	inactive
COc1ccc(CC(=O)N2CCC(Cc3nc(-c4ccccc4)no3)CC2)cc1OC	inactive
Cc1noc(C)c1-c1cc(-c2ccccc2Oc2ccccc2)cn2cncc12	inactive
Cc1cccc(-c2cccc(CN)c2)c1	inactive
CC1(C(=O)NCc2ccc3c(c2)OCO3)CCc2cnc(NCc3ccccc3)nc21 (stereo not drawn)	inactive
CN(C)CCNC(=O)C(C)(C)Oc1nn(Cc2cccc(Cl)c2)c2ccccc12	inactive
COc1ccc(C(CC(=O)N(C)Cc2cc(C3CC3)n[nH]2)c2ccccc2)cc1 (stereo not drawn)	inactive
OC1(Cc2cc(-c3ccccc3)no2)CCN(c2ncncn2)CC1	inactive
O=C1Nc2ccccc2CN(Cc2ccccc2)C12CCNCC2	inactive
CN(Cc1csc(-c2ccccc2)n1)c1cc(C2CC(O)C2)nc(N)n1 (stereo not drawn)	inactive
